These results are taken from PubChem BioAssay (NCATS).

“And” between values parts separate entries of the source, which are not always exact repeats. Equal values may be shown once. Results filed as inconclusive are left out. A number with no mark means an inactive call. The source made the active and inactive calls. Calls come from the whole dose curve; as a rule, active = well fitted inhibition curve with a large enough effect; inconclusive = small, poorly fitted or top-dose-only effect; inactive = flat fitted curve, though single readings scatter.
% is set by controls: 0 for no effect and ±100 for the full control effect; potency is the fitted concentration of half-maximal effect.

The test in a line: Primary qHTS for inhibitors of nuclear receptor binding SET domain protein 2 (NSD2) in an isogenic RCH-ACV NSD2 p.E1099K mutant (9B) (AID 1645876). Note: nearly all actives have a fitted effect of over 70% in size. The conditions noted are these: RCH-ACV (leukaemia line) NSD2 E1099K (9B) viability, CellTiter-Glo, 72 h; series mostly up to 44.9 µM; activity change, negative = viability loss: at the top concentration.
As for `CC(C)(C)COc1ccc(-n2cc(C(=O)O)cn2)cc1C#N`, the “activity change, negative = viability loss” value was -62.9%.
`CC(=O)Nc1ccc([C@H](C)C(=O)Nc2ncc(C(C)C)s2)cc1`: the Potency was 2.63 µM (active).
Consider `c1cc(-c2sc(-c3ccncc3)c(-c3ccncc3)c2-c2ccncc2)ccn1`, for which the “activity change, negative = viability loss” value is -5.94%.
For the compound `NC(=O)c1cccc(-c2cc(Nc3ccc(OC(F)(F)F)cc3)ncn2)c1`, the Potency was 20.5 µM (active) and 14.8 µM (active).
For the compound `CC(C)C(=O)Nc1ncc(-c2cc(C(F)F)nn2-c2c(Cl)cccc2Cl)s1`, the Potency is 23 µM (active).
Still for that read-out and setting: under `COc1ccc(-c2cc(=O)c3c(O)cc(O)cc3o2)cc1O` stands 11.8 µM (active); under `CCOC(=O)C1=C(N)Oc2ccc(Br)cc2C1C(C#N)C(=O)OCC` (centres undefined), “inactive”.
Still for that read-out and setting: the same measure for `Clc1cc(Cl)cc(CNc2ncncc2-c2ccc3c(c2)OCO3)c1`: 13.2 µM (active).
In the case of `COCCOC(=O)C1=C(C)NC2=C(C(=O)CC(c3ccccc3OC)C2)C1c1cccc(O)c1` (centres undefined), the Potency was 4.68 µM (active) and 3.65 µM (active).
Regarding `c1ccc2c(-c3cnn4cc(-c5ccc(N6CCNCC6)cc5)cnc34)ccnc2c1`, the Potency was 2.63 µM (active).
As to `COc1ncc(-c2ccc3nccc(-c4ccnnc4)c3c2)cc1NS(=O)(=O)c1ccc(F)cc1F`, the Potency was 1.3 nM (active) and 8.3 nM (active).
On to `CNC(=O)c1ccc2cc(C3(O)CCn4cncc43)ccc2c1` (centres undefined), for which the “activity change, negative = viability loss” value is -4.12%.
As for `CN[C@@H](C)C(=O)N[C@H]1CN(C(=O)CC(C)C)CC[C@H]2CC[C@@H](C(=O)NC(c3ccccc3)c3ccccc3)N2C1=O`, the Potency entry was “inactive”.
On the same count and under the same terms, the same measure for `OC[C@@H](O)[C@H](O)[C@H](O)[C@@H](O)CO`: “inactive”.
